“And” between values parts separate entries of the source, which are not always exact repeats. Identical values can stand only once. Some structures have more than one record in an assay (separate samples or runs), and their calls can disagree. The source made the active and inactive calls. How the source made its calls: active means hit-call score of the fitted dose curve at least 0.9, where 1 is the maximum; inactive means score below 0.9.

Chain of E-selectin (Homo sapiens) (P16581 whole entry, looked up): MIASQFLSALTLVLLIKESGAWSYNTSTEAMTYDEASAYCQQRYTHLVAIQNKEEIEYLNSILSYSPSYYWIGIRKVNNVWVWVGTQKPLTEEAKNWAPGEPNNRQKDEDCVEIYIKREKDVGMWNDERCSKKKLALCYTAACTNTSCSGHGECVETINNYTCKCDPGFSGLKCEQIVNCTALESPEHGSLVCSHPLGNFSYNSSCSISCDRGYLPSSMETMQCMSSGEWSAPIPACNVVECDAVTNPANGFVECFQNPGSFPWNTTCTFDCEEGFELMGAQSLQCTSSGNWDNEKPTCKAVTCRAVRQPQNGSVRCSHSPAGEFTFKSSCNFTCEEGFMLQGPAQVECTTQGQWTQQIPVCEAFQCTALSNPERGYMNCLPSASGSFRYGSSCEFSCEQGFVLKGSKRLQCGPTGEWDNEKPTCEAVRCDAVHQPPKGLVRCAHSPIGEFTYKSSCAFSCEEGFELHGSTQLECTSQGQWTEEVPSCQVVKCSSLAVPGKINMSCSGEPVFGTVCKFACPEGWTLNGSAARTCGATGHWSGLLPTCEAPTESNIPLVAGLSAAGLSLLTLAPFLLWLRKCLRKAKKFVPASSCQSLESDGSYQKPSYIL

Read-out in the experiment: E-selectin (Homo sapiens) (UniProt P16581)
The experiment is described as follows: BSK_3C_Eselectin: BioMAP Diversity Plus: 3C Assay for Eselectin Biomarker Activity (AID 2283015).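 On outcome: cell surface E-selectin protein quantified by ELISA 24 h after dosing.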 The note with it: primary human endothelial cells (HUVEC); actives raise or lower the signal. In a few lines: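 Primary human umbilical vein endothelial cells (3C system) were dosed with chemical and cell-surface E-selectin measured by ELISA 24 h later. Bidirectional curve fitting used DMSO as negative control and baseline.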
For the compound `Oc1ccc(Nc2ccccc2)cc1`, the AC50 is 20 µM (active).
Turning to `NC(=O)C(F)(F)C(F)(F)C(F)(F)C(F)(F)F`, the result was inactive.
`FC(F)(F)C(F)(F)C(F)(F)C(F)(F)CCI`: the result was inactive.
On the same count and under the same terms, next, `CCCCCCCCC(F)(F)C(F)(F)C(F)(F)C(F)(F)C(F)(F)C(F)(F)F`: “inactive”; `C=CC(=O)OCC(F)(F)C(F)(F)C(F)(F)C(F)(F)C(F)(F)C(F)(F)C(F)(F)F`: “inactive”.
For `Nc1ccc([N+](=O)[O-])cc1O`, the result was inactive.
Consider `FC(F)(F)C(F)(F)C(F)(F)C(F)(F)C(F)(F)C(F)(F)C(F)(F)C(F)(F)F`, for which the result was inactive.
Same read-out and setting: next, `O=C(O)C(F)(OC(F)(F)C(F)(OC(F)(F)C(F)(F)C(F)(F)F)C(F)(F)F)C(F)(F)F` (centres undefined): “inactive”.
With `Cc1ccc(S(=O)(=O)OCC(F)(F)C(F)(F)C(F)(F)C(F)(F)C(F)(F)C(F)F)cc1`, the AC50 is 33.4 µM (active) and the result was inactive.
`CCCCNc1ccccc1`: the result was inactive.
Turning to `CCO[Si](CCC(F)(F)C(F)(F)C(F)(F)C(F)(F)C(F)(F)C(F)(F)F)(OCC)OCC`, the outcome was inactive.
The same measure, in the same setting: to `CCc1ccc(C(c2ccc(CC)cc2)C(Cl)Cl)cc1` belongs “inactive”.
In the case of `O=C(O)C=C(C(F)(F)F)C(F)(F)F`, the AC50 is 15.3 µM (active) and 5.95 µM (active).
As for `CCN(CC)c1ccc2c(C)cc(=O)oc2c1`, the outcome was inactive.
Same read-out and setting: to `C=CC(F)(F)C(F)(F)C(F)(F)C(F)(F)C(F)(F)C(F)(F)C(F)(F)C(F)(F)F` belongs “inactive”.
The same measure, in the same setting: to `CCc1c(Br)c(Br)c(Br)c(Br)c1Br` belongs “inactive”.
Still for that read-out and setting: next, `OCC(F)(F)C(F)(F)C(F)(F)F`: “inactive”; `CCCCC(CC)COP(=O)(O)OCC(CC)CCCC` (centres undefined): “inactive”.

The term AC50 denotes the midpoint of the concentration-response curve, whichever way the signal moves.

These data come from PubChem BioAssay (EPA / NIEHS).
